Pf growth 96h: P. falciparum growth inhibition at 96 hour, primary screen for plastid delayed-death inhibitors. 320,000 compounds, 6.9% hits. AID 504834. Potency, µM (highest dose often 28.7 µM), inactives show at the top dose activity change, negative = inhibition, actives largely listed as inhibitors. P. falciparum luciferase reporter growth, 96 h; also: potency is read from the fitted curve at half-maximal effect; % is scaled to controls: 0 for no effect and ±100 for the full control effect
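Erythrocytes infected with luciferase-expressing P. falciparum were dispensed at 2% hematocrit and 0.05% parasitemia (final), then incubated with compounds 96 hours at 37 C in 5% CO2. Luminescence after detection reagent addition reported growth.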
NS1 inh: blocks influenza NS1 protein function; Potency, µM (titrated, usually from 46.1 µM), for inactives: at the highest dose activity, positive = more growth; 270,000 compounds, 0.4% hits; AID 2326; calls by dose curve; also: potency is read from the fitted curve at half-maximal effect; actives are rising curves; nearly all actives have a fitted effect of over 50% in size
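Compounds were scored for reversing the slow growth caused by influenza A NS1 in S. cerevisiae, measured by optical density at 600 nm. Assay medium contained 2% galactose at pH 6.0; NS1-free yeast of the same strain were the positive control.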
Shiga inhibitor: blocks Shiga toxin action in Vero cells. Vero cells, Shiga toxin protein synthesis inhibition reporter. inhibition, % at 38.7 µM. 290,000 compounds, 9.2% hits; in the data active = inhibition mostly above about 28%, no sharp cut-off; inactive = mostly below about 43%; also: 0% is about no effect
Sm TGR inh: S. mansoni TGR enzyme inhibition; Q962Y6; purified TGR, DTNB reduction, TNB absorbance 405 nm; Potency, µM (highest dose often 114 µM), for inactives: at the highest dose activity change, negative = inhibition, most hits filed as inhibitors; 360,000 compounds, 3% hits; AID 485364; also: potency is read from the fitted curve at half-maximal effect; % is scaled to controls: 0 for no effect and ±100 for the full control effect; nearly all actives have a fitted effect of over 60% in size
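TGR 20 nM + NADPH 100 uM (dispensed conc.), cpd preinc 15 min RT; start with NADPH (500 uM addition) then DTNB (15 mM addition). Kinetic TNB absorbance, 405 nm filter. Four-parameter Hill fit across titration.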
Pf growth 48h: P. falciparum growth inhibition at 48 hours (one generation). Potency, µM (doses to about 28.7 µM), for the others: top-dose activity change, negative = inhibition, hits mostly inhibitors. P. falciparum luciferase growth in erythrocytes, 48 h. 310,000 compounds, 5.9% hits; also: potency is read from the fitted curve at half-maximal effect; % is scaled to controls: 0 for no effect and ±100 for the full control effect
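Firefly luciferase activity from engineered P. falciparum reports growth; inhibitors lower the luminescent signal. Cultures contained 2% hematocrit erythrocytes at 0.1% final parasitemia.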
CHX counter: counter-screen hit for Shiga toxin inhibitors, cycloheximide; cell reporter, cycloheximide protein synthesis inhibition counterscreen; max response, %; 300,000 compounds, 12% hits; in the data active = max response mostly above about 13%, no sharp cut-off; inactive = mostly below about 14%; also: read at 38.3 µM for the half of the compounds with a filed dose; 0% is about no effect
Active calls of the source: *; ? = inconclusive; / = not tested or not shown; + = active, no number; [ ] = dose if it differs, or a comment. Rows were chosen to be rich in hits. Some 21% of all compounds tested hit in one or more screens of this group. Unless noted, calls follow the shape of the dose curve; as a rule, active = well fitted curve in the direction sought with a large enough effect; inconclusive = small, poorly fitted or top-dose-only effect, or another doubt; inactive = no such curve, though single readings can be large; an effect the other way counts as inactive or inconclusive.

SMILES	Pf growth 96h	NS1 inh	Shiga inhibitor	Sm TGR inh	Pf growth 48h	CHX counter
Cc1ccccc1OCc1ccc(-c2nc(C#N)c(NCc3cccnc3)o2)o1	/	/	/	3%	/	/
CC(CCc1ccccc1)NC(=O)CCC(=O)N1CCC(C(=O)O)CC1 (stereo unspecified)	-17%	6%	/	-2%	4%	-3
CN(C)c1ccc(NC(=O)N2CCOCC2)cc1	?	25%	72*	-11%	6.6µM*	39*
Cc1oc(-c2ccccc2F)nc1CS(=O)(=O)CC(=O)NCCN1CCCC1	38%	5%	-14	-9%	?	-3
CCCn1cc(SCC(=O)NCC2CCCO2)c2ccccc21 (stereo unspecified)	15%	-12%	42*	2%	24%	25*
c1ccc(N=P(c2nc3ccccc3o2)(N2CCOCC2)N2CCOCC2)cc1	24%	-9%	33*	-1%	41%	23*
CCOc1ccc2nc(NC(=O)CS(=O)(=O)c3ccccc3)sc2c1	5.2µM*	-18%	+	-13%	39%	26*
CC(=O)Nc1ccc(NC(=O)c2nc(S(=O)(=O)Cc3cccc(C)c3)ncc2Cl)cc1	?	18%	99*	7.1µM*	27%	46*
Cc1ccc(CN2CCN(Cc3ccc(-n4cccn4)cc3C)CC2CCO)cc1 (stereo unspecified)	25%	5%	9	-3%	10µM*	-2
O=C(Nc1ccc2c(c1)OCO2)c1cnc2n(c1=O)CCS2	7%	2%	49*	-8%	105%	29*
NC(=O)c1ccccc1OCC(=O)Nc1ccc2c(c1)OCCO2	71%	/	/	1%	108%	/
COC(=O)CCCC(=O)N1CCCC(C(=O)c2ccccc2SC)C1 (stereo unspecified)	?	2%	-4	-11%	-19%	-3
O=S1(=O)c2ccccc2N(Cc2ccc(F)cc2)c2ccccc21	/	/	/	2%	/	/
Cc1ccc(O)c(Nc2ncnc3ccc([N+](=O)[O-])cc23)c1	-18%	-7%	-9	-18%	?	-1
Nc1c(-c2ccccc2)n[nH]c1-c1ccccc1	8%	-48%	78*	0%	102%	31*
CCOC(=O)C1CCCN(Cc2nc3ccc([N+](=O)[O-])cc3c(=O)n2-c2ccc(OC)cc2OC)C1 (stereo unspecified)	?	-1%	-9	?	?	4
N#Cc1c(NC(=O)c2ccncc2)sc2c1CCC2	73%	-17%	47*	?	54%	17*
COC(=O)C1=C(C)NC(=O)/C1=C\c1cccs1	27%	-7%	-2	-24%	/	1
NC(=O)CSc1nnc(-c2ccccc2)c(-c2ccccc2)n1	?	-4%	-21	4%	-3%	-9
CN(C)c1cccc2c1C(=O)c1ccccc1C2=O	-2%	-11%	27	-9%	39%	13*
CC1N(C)c2cc(NC(=O)c3ccco3)c(P(=O)(Nc3ccc([N+](=O)[O-])cc3)N3CCOCC3)cc2C1(C)C (stereo unspecified)	9.3µM*	6%	56*	0%	5.9µM*	24
O=C1c2cccc3c([N+](=O)[O-])ccc(c23)C(=O)N1Cc1cccnc1	5%	/	15	25µM*	?	7
O=C(N/N=C\c1cc2c(cc1Cl)OCO2)c1cccs1	44%	-4%	69*	-1%	64%	26*
Cc1ccc(Cl)cc1N1CCN(C(=O)CCn2c(=O)c3cccn3c3cccnc32)CC1	/	/	/	10%	/	/
Cc1cccc(OCc2nc3c4c(ncn3n2)-c2ccccc2CC42CCCC2)c1	?	3%	-3	0%	-7%	4
SMILES	Pf growth 96h	NS1 inh	Shiga inhibitor	Sm TGR inh	Pf growth 48h	CHX counter
CCC1=C(C[C@H]2NCCc3ccccc32)C[C@@H]2c3cc(OC)c(OC)cc3CCN2C1	/	-1%	/	/	/	/
Cc1cc(O)ccc1N/C=C(\C#N)c1nc2ccccc2o1	?	7%	23	-4%	-10%	8
Cc1cccc(NC(=O)Nc2cnccn2)c1	-32%[1.15 µM]	3%	40	2%	20%	18
CCn1cc(C(=O)O)c(=O)c2cc(F)c(N3CCN(S(=O)(=O)c4ccc5c(c4)OCCO5)CC3)cc21	?	/	-13	14%	?	-1
O=C1NC(=S)NC(=O)C1=Cc1ccc2c(c1)CCN2CCCCl	46%	0%	-4	14µM*	123%	-4
O=C(Nc1ccc(OC(F)(F)F)cc1)N1CCN(c2ccnc3cc(Cl)ccc23)CC1	?	-9%	-3	-10%	?	1
Cc1ccc(-n2nc(C)c3c(C(=O)NCc4ccc(F)cc4)cc(C)nc32)cc1	/	/	/	9%	/	/
Cc1ccc(OCCSc2ncnc3nc[nH]c23)cc1	/	-53%	76	-3%	124%	61*
Cc1oc(-c2ccccc2F)nc1CS(=O)(=O)CC(=O)NCc1ccco1	8%	5%	-5	22µM*	4%	-2
CC(C)C[C@@H](NC(=O)[C@H](Cc1ccccc1)NC(=O)c1cnccn1)B(O)O	0.03µM*	/	/	/	0.067µM*	/
CC(=O)Nc1ccc(S(=O)(=O)Nc2ccc(F)c([N+](=O)[O-])c2)cc1	?	8%	5	0%	21%	-5
COc1ccc(-n2c(CN3CCN(c4ccccc4OC)CC3)nc3ccc([N+](=O)[O-])cc3c2=O)c(OC)c1	-18%	7%	3	?	13µM*	-3
CCCCC(CCC(=O)Nc1ccn(-c2ccccc2)n1)C(=O)O (stereo unspecified)	6%	3%	-5	-3%	8%	-2
Cc1sc2ncn(CC(=O)N3CCCCC3)c(=O)c2c1C	?	3%	-9	-2%	-1%	1
COc1cccc(NC(=O)N2CCCC2C(=O)NCc2ccco2)c1 (stereo unspecified)	28%	1%	-7	1%	9%	-4
O=C(c1ccccc1N(Cc1ccccc1)S(=O)(=O)c1ccccc1)N1CCOCC1	0%	-16%	-10	-5%	-65%	-1
Cc1cc(C)cc(OCC(=O)Nc2cccc(-c3nnc(-c4ccco4)o3)c2)c1	/	-77%	8	0%	?	7
Cc1cc(C)cc(NC(=O)CSc2nnc(-c3ccc(S(=O)(=O)N4CCCC4)cc3)o2)c1	5.2µM*	-1%	-3	4%	?	-3
c1ccc2c(c1)oc1c(Nc3ccc4c(c3)OCCO4)ncnc12	32%	-31%	69*	4%	231%	54*
Cc1ccc(OCC(=O)N(C)CC(=O)Nc2ccccc2Cl)c([N+](=O)[O-])n1	-30%	/	/	-4%	-1%	/
COc1cccc(COC(=O)Nc2ccccc2F)c1	330%	-33%	117*	-8%	263%	29*

Screening data from PubChem.
